According to PubChem BioAssay (NCATS):
Where “and” joins values, the source holds several entries; their conditions need not be identical. Identical values can stand only once. Records with an inconclusive call do not appear. Calls of active or inactive are those of the source. Unless noted, the call rests on the fitted dose curve; in most records, active means well fitted curve in the direction sought with a large enough effect; inconclusive means small, poorly fitted or top-dose-only effect, or another doubt; inactive means no such curve, though single readings can be large; an effect the other way counts as inactive or inconclusive.

Experiments:
[1] = qHTS to identify inhibitors of the type 1 interferon - major histocompatibility complex class I in skeletal muscle: primary screen against the NCATS LOPAC collection (AID 1347405);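 further: lytic HiBiT luminescence reporting HLA-B protein level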; further: potency means the concentration at half of the fitted maximal effect
Method in brief: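 HLA-B HiBiT myoblasts, IFN-b 4 ng/ml, dexamethasone-free medium; compounds 7-pt 1:4.3 titration, top 46 uM final; 24 h at 37 C; Nano-Glo HiBiT lytic reagent, 10 min RT, luminescence.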

[2] = qHTS for inhibitors of adenylyl cyclases using a fission yeast platform: a pilot screen against the NCATS LOPAC library (AID 1347410);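 further: plate controls were DMSO vehicle for no effect and DPI positive control for full effect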
Method in brief: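 S. pombe CHP2027 (AC9-GNAS-PDE4D2) carrying a PKA-repressed fbp1-GFP reporter was exposed to LOPAC compounds (final up to 57 µM) for 18 h at 30C in the dark, in EMM with histidine, lysine and uracil; GFP gain-of-signal read by laser scanning cytometry.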

[3] = target: Single-stranded DNA cytosine deaminase (Homo sapiens) (UniProt Q9GZX7); assay: Validation qHTS assay for inhibitors of Activation Induced Cytidine Deaminase (AID): AID signal (AID 1347429); further: on the % scale 0 is the no-effect control and ±100 the full control effect
Single-stranded DNA cytosine deaminase (Homo sapiens), sequence (Q9GZX7 whole entry, looked up): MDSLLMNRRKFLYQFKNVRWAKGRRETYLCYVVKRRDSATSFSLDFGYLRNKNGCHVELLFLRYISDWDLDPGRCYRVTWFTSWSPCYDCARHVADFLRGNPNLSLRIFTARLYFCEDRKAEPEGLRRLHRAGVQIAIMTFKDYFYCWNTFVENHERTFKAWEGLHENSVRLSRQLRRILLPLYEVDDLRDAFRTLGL
Method in brief: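 AID+UDG coupled FRET deamination; cpds up to 114 uM final; DJC20/DJC23 substrate, 4 hr RT; NaOH stop, 30 min RT; read Ex 540/Em 590.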

[4] = Primary qHTS for inhibitors of La Crosse Virus (LACV) - induced cell death in SH-SY5Y cells (AID 1508616);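 further: top concentration of the series differs between compounds; 0% = infected DMSO wells and 100% = uninfected DMSO wells; higher means more rescue of cells from virus-induced death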
Method in brief: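 Cytopathicity rescue screen: compounds pinned onto SH-SY5Y cells, which are then infected with LACV (MOI 0.01) and held 6 days at 37C. Percent activity is scaled between infected DMSO control and uninfected DMSO control.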

[5] = target: Calcium and integrin-binding protein 1 (Homo sapiens) (UniProt Q99828); assay: Validation qHTS for Identification of Calcium Integrin Binding protein 1 (CIB1) Competitor (AID 1508618); further: on the % scale 0 is the no-effect control and ±100 the full control effect
Calcium and integrin-binding protein 1 (Homo sapiens), sequence (Q99828 whole entry, looked up): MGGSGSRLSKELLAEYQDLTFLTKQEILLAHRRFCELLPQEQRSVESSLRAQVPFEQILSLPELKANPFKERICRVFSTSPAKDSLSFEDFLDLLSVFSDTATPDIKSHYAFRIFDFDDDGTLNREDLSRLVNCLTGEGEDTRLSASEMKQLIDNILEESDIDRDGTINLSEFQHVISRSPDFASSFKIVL
Method in brief: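 CIB1-GST (1 uM final) in 5 mM HEPES pH 7.4, 125 mM NaCl, 5 mM CaCl2, 0.01% Tween20 was preincubated 15 min at room temperature with compound (up to 114 uM), then FITC-alphaIIb peptide (100 nM) added for 15 min; fluorescence polarization read.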

[6] = target: Calcium and integrin-binding protein 1 (Homo sapiens) (UniProt Q99828); assay: Primary qHTS for Identification of Calcium Integrin Binding Protein 1 (CIB1) Competitor (AID 1508620); further: potency means the concentration at half of the fitted maximal effect
Method in brief: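 Fluorescence polarization competition: GST-tagged CIB1 (1 uM final) preincubated with compound 15 min at room temperature, then FITC-labelled alphaIIb peptide (100 nM final) added. After 15 min at room temperature, polarization read at Ex 480/Em 540.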

Papain (Carica papaya) = Papain (Carica papaya) (UniProt P00784); assay: Primary qHTS assay for inhibitors of the protease papain (AID 1645873);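 further: papain turnover of Z-FR-AMC read as the AMC fluorescence gain over 10 min; series mostly up to about 50 µM; on the % scale 0 is the no-effect control and ±100 the full control effect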
Papain (Carica papaya), sequence (P00784 whole entry, looked up): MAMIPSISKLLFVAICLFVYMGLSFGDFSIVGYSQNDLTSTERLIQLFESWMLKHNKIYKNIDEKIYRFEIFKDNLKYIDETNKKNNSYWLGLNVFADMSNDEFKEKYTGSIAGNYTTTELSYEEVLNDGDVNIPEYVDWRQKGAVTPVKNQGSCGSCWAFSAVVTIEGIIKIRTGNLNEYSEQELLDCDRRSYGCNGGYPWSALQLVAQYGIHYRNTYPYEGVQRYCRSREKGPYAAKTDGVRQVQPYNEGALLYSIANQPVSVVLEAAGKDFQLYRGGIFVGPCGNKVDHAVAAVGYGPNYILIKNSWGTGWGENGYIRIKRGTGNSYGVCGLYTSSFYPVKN

[7] = qHTS to identify inhibitors of the type 1 interferon - major histocompatibility complex class I in skeletal muscle: primary screen against the NCATS Mechanism Interrogation Plate v5.0 (MIPE) Libary (AID 1347411); further: nearly all actives have a fitted effect of over 65% in size; further: potency means the concentration at half of the fitted maximal effect;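 on activity change, negative = inhibition: plate controls were vehicle for no effect and reference inhibitor for full effect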
Method in brief: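 HLA-B HiBit myoblasts, dexamethasone-free medium + 4 ng/ml IFN-b, 24 h compound, 11-pt 1:3 from 46 uM final. Readout: Nano-Glo HiBiT lytic luminescence after 10 min lysis, RT.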

[8] = Primary qHTS for small molecule stabilizers of the endoplasmic reticulum resident proteome: Secreted ER Calcium Modulated Protein (SERCaMP) assay (AID 1508630); further: on the % scale 0 is the no-effect control and ±100 the full control effect
Method in brief: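 The SH-SY5Y reporter protocol was run at 3 concentrations up to 38.3 uM (primary) or 11 concentrations (follow-up): 16 h compound, 100 nM thapsigargin for 4 h, then extracellular luciferase luminescence.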

[9] = qHTS to identify inhibitors of the type 1 interferon - major histocompatibility complex class I in skeletal muscle: primary screen against the NCATS Pharmaceutical Collection (AID 1347407)
Method in brief: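 Immortalized human myoblasts (C25cl48) with HiBiT knocked into endogenous HLA-B*08:01 were stimulated with 4 ng/ml IFN-beta and treated with compounds (8-point, 1:5, top 46 uM final) for 24 h at 37 C; HiBiT lytic luminescence read.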

[10] = target: Protein phosphatase 1D (Homo sapiens) (UniProt O15297); assay: RapidFire Mass Spectrometry qHTS Assay for Modulators of WT P53-Induced Phosphatase 1 (WIP1) (AID 1347424); further: potency means the concentration at half of the fitted maximal effect;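 on activity change, negative = inhibition: series mostly up to about 63 µM; plate controls were DMSO wells for no effect and GSK830371 inhibitor control at 10 µM for full effect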
Protein phosphatase 1D (Homo sapiens), sequence (O15297 whole entry, looked up): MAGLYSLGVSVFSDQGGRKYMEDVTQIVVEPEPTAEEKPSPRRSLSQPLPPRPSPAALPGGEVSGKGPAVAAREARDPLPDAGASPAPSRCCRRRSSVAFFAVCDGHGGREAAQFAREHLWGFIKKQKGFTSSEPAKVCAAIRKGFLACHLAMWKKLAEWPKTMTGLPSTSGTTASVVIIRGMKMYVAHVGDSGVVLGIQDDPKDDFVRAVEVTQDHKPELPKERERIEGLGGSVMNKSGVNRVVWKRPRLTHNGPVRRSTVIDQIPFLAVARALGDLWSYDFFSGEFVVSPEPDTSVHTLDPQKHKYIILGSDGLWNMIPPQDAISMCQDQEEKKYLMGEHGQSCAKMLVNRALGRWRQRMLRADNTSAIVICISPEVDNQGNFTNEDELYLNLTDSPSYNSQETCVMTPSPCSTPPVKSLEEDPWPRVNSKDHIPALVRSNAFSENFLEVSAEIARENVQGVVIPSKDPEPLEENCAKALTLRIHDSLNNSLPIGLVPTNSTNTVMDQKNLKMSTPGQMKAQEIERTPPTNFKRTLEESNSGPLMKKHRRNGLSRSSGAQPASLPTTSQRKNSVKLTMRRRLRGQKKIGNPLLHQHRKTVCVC
Method in brief: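 RapidFire MS readout of dephosphorylated VEPPL-S-QETFS product, with 1 uM isotope-labelled peptide standard. Reaction: 10 nM WIP1, 2 uM phosphopeptide substrate, 5 min, room temperature, after 1 h compound preincubation; stopped with 0.5% formic acid.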

[11] = target: Calcium and integrin-binding protein 1 (Homo sapiens) (UniProt Q99828); assay: Confirmatory qHTS for Identification of Calcium Integrin Binding Protein 1 (CIB1) Competitor (AID 1508617); further: on the % scale 0 is the no-effect control and ±100 the full control effect; nearly all actives have a fitted effect of over 65% in size
Method in brief: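 Fluorescence polarization competition: CIB1-GST (1 uM final) in 5 mM HEPES pH 7.4, 125 mM NaCl, 5 mM CaCl2, 0.01% Tween20 preincubated 15 min RT with compound (up to 114 uM), then FITC-alphaIIb peptide (100 nM) added, 15 min RT.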

[12] = target: Cytochrome P450 2D6 (Homo sapiens) (UniProt P10635); assay: Cytochrome P450 family 2 subfamily D member 6 (CYP2D6) small molecule antagonists: luciferase biochemical (cell-free) qHTS assay (AID 1645840; active means well fitted curve in the direction sought with a large enough effect in the repeat runs; an effect the other way counts as inactive or inconclusive; further: nearly all actives have a fitted effect of over 55% in size; further: potency means the concentration at half of the fitted maximal effect)
Cytochrome P450 2D6 (Homo sapiens), sequence (P10635 whole entry, looked up): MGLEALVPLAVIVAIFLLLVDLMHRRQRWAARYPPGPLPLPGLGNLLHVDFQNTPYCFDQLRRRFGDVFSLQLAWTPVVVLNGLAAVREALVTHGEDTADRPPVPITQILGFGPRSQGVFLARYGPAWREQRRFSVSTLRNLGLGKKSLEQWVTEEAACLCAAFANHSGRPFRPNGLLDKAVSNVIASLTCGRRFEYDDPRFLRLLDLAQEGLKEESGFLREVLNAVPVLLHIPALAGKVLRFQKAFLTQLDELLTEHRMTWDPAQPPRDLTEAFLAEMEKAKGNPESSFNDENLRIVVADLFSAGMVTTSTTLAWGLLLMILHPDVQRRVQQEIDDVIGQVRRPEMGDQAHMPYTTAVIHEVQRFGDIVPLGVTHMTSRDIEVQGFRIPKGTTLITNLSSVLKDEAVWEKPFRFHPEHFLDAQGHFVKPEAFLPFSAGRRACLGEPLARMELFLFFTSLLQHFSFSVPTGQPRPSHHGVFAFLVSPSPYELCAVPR
Method in brief: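 P450-Glo CYP2D6 system: proluciferin substrate converted by enzyme to luciferin, read by luminescence proportional to activity. Enzyme-substrate mix with compound 10 min at room temperature, then NADPH regeneration 1 h before detection reagent.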

[13] = target: Cytochrome P450 2C9 (Homo sapiens) (UniProt P11712); assay: Cytochrome P450 family 2 subfamily C member 9 (CYP2C9) small molecule antagonists: luciferase biochemical (cell-free) qHTS assay (AID 1645842; active means well fitted curve in the direction sought with a large enough effect in the repeat runs; an effect the other way counts as inactive or inconclusive; further: nearly all actives have a fitted effect of over 55% in size; further: potency means the concentration at half of the fitted maximal effect)
Cytochrome P450 2C9 (Homo sapiens), sequence (P11712 whole entry, looked up): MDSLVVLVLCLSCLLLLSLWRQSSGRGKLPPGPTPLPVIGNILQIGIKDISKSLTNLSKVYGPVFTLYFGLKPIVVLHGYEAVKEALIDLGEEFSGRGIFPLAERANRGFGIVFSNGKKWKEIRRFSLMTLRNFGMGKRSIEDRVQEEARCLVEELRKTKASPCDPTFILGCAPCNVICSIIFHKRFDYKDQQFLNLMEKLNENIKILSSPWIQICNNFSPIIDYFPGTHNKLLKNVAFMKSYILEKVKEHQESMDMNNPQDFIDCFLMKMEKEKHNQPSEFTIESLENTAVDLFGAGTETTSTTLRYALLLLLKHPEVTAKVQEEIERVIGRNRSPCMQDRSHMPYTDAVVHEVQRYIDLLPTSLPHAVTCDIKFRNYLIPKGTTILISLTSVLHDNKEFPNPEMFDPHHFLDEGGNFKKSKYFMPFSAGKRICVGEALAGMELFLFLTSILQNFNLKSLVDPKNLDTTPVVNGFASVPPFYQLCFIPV
Method in brief: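 P450-Glo CYP2C9 system: proluciferin substrate with enzyme in mix containing 0.4% BSA, 10 min at room temperature, then NADPH regeneration solution added and incubated 1 h at 37C. Detection reagent stopped reaction; luminescence read after 20 min as RLU.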

[14] = target: Protein phosphatase 1D (Homo sapiens) (UniProt O15297); assay: Rhodamine-PBP qHTS Assay for Modulators of WT P53-Induced Phosphatase 1 (WIP1) (AID 1347425); further: % of control where 0% means no effect
Method in brief: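 Read-out: Rhodamine-PBP fluorescence (ex 525/em 598 nm) for released Pi, read each minute for 11 min after adding 10 uM VEPPL-pS-QETFS; signal taken as f1 minus pre-substrate f0. Enzyme 5 nM WIP1 with 1 hr room-temperature compound preincubation.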

[15] = Tertiary RLuc qRT-PCR qHTS assay for Zika virus inhibitors (AID 1347169); further: nearly all actives have a fitted effect of over 55% in size; further: potency means the concentration at half of the fitted maximal effect
Method in brief: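 Vero cells (1,000 per well) plated overnight at 37 degrees C, treated with compound in DMSO, then infected with recombinant ZIKV-RLuc (Cambodian) at MOI 1-2 for 48-72 hrs. Live-cell Renilla luciferase substrate added; luminescence read after 1-1.5 hrs.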

[16] = Cell Viability qHTS for small molecule stabilizers of the endoplasmic reticulum resident proteome (AID 1508629); conditions: cell viability counter-screen, 100 nM thapsigargin for final 4 h
[17] = A High-Content qHTS Against Drug Library for the Identification of Small Molecules that Inhibit DYT1 Early Onset Primary Dystonia-Associated Cell Pathology (AID 1645839; calls by dose curve; further: series mostly up to about 46 µM)
Method in brief: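 Cells were seeded and left for 24 h, then dosed with compound alongside tetracycline induction of mutant EGFP-TorsinA. They were incubated for 48 h, fixed in 4% paraformaldehyde, permeabilized and imaged for mislocalization (%pathology) and cell count.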

[18] = target: Cytochrome P450 3A4 (Homo sapiens) (UniProt P08684); assay: Cytochrome P450 family 3 subfamily A member 4 (CYP3A4) small molecule antagonists: luciferase qHTS assay (AID 1645841; active means well fitted curve in the direction sought with a large enough effect in the repeat runs; an effect the other way counts as inactive or inconclusive; further: nearly all actives have a fitted effect of over 45% in size)
Cytochrome P450 3A4 (Homo sapiens), sequence (P08684 whole entry, looked up): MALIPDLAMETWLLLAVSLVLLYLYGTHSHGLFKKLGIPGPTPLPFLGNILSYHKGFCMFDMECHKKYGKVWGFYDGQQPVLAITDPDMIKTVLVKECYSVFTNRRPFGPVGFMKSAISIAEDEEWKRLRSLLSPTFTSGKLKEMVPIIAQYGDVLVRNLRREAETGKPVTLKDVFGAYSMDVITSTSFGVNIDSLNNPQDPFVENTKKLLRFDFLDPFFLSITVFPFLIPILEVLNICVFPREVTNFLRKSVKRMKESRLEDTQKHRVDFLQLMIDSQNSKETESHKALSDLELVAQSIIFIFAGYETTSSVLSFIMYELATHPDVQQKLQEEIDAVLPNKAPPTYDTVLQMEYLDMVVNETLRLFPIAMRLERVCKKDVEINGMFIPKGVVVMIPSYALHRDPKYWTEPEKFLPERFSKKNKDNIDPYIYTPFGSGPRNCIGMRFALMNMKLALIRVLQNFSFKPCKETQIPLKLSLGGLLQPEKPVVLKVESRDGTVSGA
Method in brief: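 P450-Glo CYP3A4 enzyme with proluciferin substrate preincubated 10 min with compound at room temperature, then NADPH regeneration 1 h. Luciferin detection reagent added for 20 min; luminescence recorded. Ketoconazole positive control.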

Cc1nn(-c2ccccc2)c(C)c1/C=N/N1CCN(Cc2ccccc2)CC1
inactive: Potency [1] | outcome [2] | outcome [3] | outcome [4] | outcome [5] | Potency [6] | outcome (Papain (Carica papaya))

CC(C)N(CCC(=O)c1ccc2ccccc2c1)Cc1ccccc1
inactive: outcome [2] | outcome [3] | outcome [5] | Potency [8]
active: Potency [1] 12.6 µM | Potency [7] 5.87 µM | Potency [6] 28.2 µM

C[N+](C)(C)CCO
inactive: Potency [1] | outcome [2] | outcome [3] | outcome [4] | outcome [5] | Potency [8] | outcome (Papain (Carica papaya))

NC(N)=NCCCCN=C(N)N
inactive: Potency [1] | outcome [2] | outcome [3] | outcome [4] | outcome [5] | Potency [8] | outcome (Papain (Carica papaya))

COC(=O)C1=CO[C@@H](O)[C@@H]2C(CO)=CC[C@H]12
inactive: Potency [1] | outcome [2] | outcome [3] | outcome [4] | outcome [5] | Potency [6] | outcome (Papain (Carica papaya))

O=C(Nc1ccc(S(=O)(=O)N2CCOCC2)cc1)c1cc(Cl)ccc1NS(=O)(=O)c1ccc(Cl)s1
active: Potency [10] 11.2 µM | Potency [12] 15.5 µM | Potency [13] 0.0436 µM
inactive: Potency [9] | Potency [7] | outcome [4] | Potency [11] | Potency [8]

Nc1c(NC/C=C\COc2cc(CN3CCCCC3)ccn2)c(=O)c1=O
inactive: Potency [9] | Potency [10] | outcome [14] | outcome [4] | Potency [6]

O=C1NC(=O)/C(=C/c2ccc3c(c2)OC(F)(F)O3)S1
active: Potency [15] 11.7 µM
inactive: outcome [2] | Potency [7] | outcome [3] | outcome [4] | Potency [6] | Potency [8] | outcome (Papain (Carica papaya))

N[C@@H](Cn1ccc(=O)c(O)c1)C(=O)O
inactive: Potency [1] | outcome [2] | outcome [3] | outcome [4] | outcome [5] | activity change, negative = inhibition [6] 2.21% [at 12.4 µM] | outcome (Papain (Carica papaya))

O=[N+]([O-])c1ccc(-c2nc(-c3ccc(F)cc3)c(-c3ccncc3)[nH]2)cc1
inactive: outcome [2] | outcome [3] | outcome [4] | outcome [5] | Potency [6] | outcome (Papain (Carica papaya))
active: Potency [15] 4.66 µM

Brc1ccc([C@H]2CN3CCSC3=N2)cc1
inactive: Potency [1] | outcome [2] | outcome [3] | outcome [4] | outcome [5] | Potency [6] | Potency [8] | outcome (Papain (Carica papaya))

Cc1nc2n(c(=O)c1CCN1CCC(C(=O)c3ccc(F)cc3)CC1)CCS2
inactive: Potency [9] | Potency [10] | outcome [14] | outcome [4] | Potency [6] | max response [16] -14.5% | Potency [17]
active: Potency [12] 0.275 µM

CCCCCCOC(=O)NC(=N)c1ccc(NCc2nc3cc(C(=O)N(CCC(=O)OCC)c4ccccn4)ccc3n2C)cc1
inactive: Potency [9] | Potency [7] | Potency [10] | outcome [14] | outcome [4] | Potency [6]
active: Potency [13] 1.38 µM

COC(=O)c1c(Cl)c(Cl)c(C(=O)OC)c(Cl)c1Cl
inactive: Potency [9] | Potency [10] | outcome [14] | outcome [4] | Potency [6] | max response [16] 10.1% | Potency [17] | Potency [12] | Potency [13]

O=C1NC(c2cccc([N+](=O)[O-])c2)=CCN1c1ccccc1O
inactive: Potency [1] | outcome [2] | outcome [3] | outcome [4] | Potency [6] | max response [16] 23.5% and 15.8% | Potency [8] | outcome (Papain (Carica papaya))

COc1c(C)c2c(c(O)c1C/C=C(\C)CCC(=O)OCCN1CCOCC1)C(=O)OC2
inactive: Potency [9] | Potency [10] | outcome [14] | Potency [6] | Potency [8] | Potency [17]
active: Potency [15] 0.739 µM | Potency [12] 13.8 µM

O=C(COCCOCCOCC(=O)Nc1c(I)cc(I)c(C(=O)O)c1I)Nc1c(I)cc(I)c(C(=O)O)c1I
inactive: Potency [15] | Potency [9] | Potency [10] | outcome [14] | outcome [4] | Potency [17] | Potency [12] | Potency [13]

O=C(O)C(=O)Nc1cccc(-c2nn[nH]n2)c1
inactive: Potency [9] | Potency [7] | Potency [10] | outcome [14] | outcome [4] | Potency [6] | Potency [17] | Potency [12] | Potency [13]

CC1c2ccccc2CN1NC(=O)c1ccc(Cl)c(S(N)(=O)=O)c1 (stereo not given)
inactive: Potency [9] | Potency [7] | Potency [10] | outcome [14] | outcome [4] | Potency [6] | Potency [8] | Potency [17] | Potency [12] | Potency [18] | Potency [13]

Clc1ccc2c(c1)N=C(N1CCNCC1)c1ccccc1N2
inactive: Potency [1] | outcome [2] | outcome [3] | outcome [4] | outcome [5] | Potency [6] | outcome (Papain (Carica papaya))

C=CCNc1nc(NCC=C)nc(N2CCN(C(c3ccc(F)cc3)c3ccc(F)cc3)CC2)n1
inactive: Potency [9] | Potency [10] | outcome [14] | outcome [4] | Potency [6] | max response [16] 26.9% | Potency [17] | Potency [12] | Potency [13]

COC(=O)c1cc(Cl)ccc1NS(=O)(=O)C(F)(F)F
inactive: Potency [9] | Potency [10] | outcome [14] | outcome [4] | Potency [11] | Potency [17] | Potency [12] | Potency [13]
